Assay [1] is described as follows: NCI Yeast Anticancer Drug Screen. Data for the rad50 strain (AID 155).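 Note: 0% = growth of vehicle-only cultures of the same strain.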 The following applies: S. cerevisiae rad50 strain growth inhibition, hits give high values. The gist of the method:
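Growth of the mutant yeast was measured after compound exposure and referenced to vehicle-treated cultures.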

A short description of assay [2]: NCI Yeast Anticancer Drug Screen. Data for the mec2-1 strain (AID 157). To be noted: S. cerevisiae mec2-1 strain, hits give high values. The gist of the method: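 Each compound was tested on mec2-1 yeast, a strain altered in DNA damage repair or cell cycle control. Growth inhibition is reported relative to vehicle.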
Assay [3] can be described thus: NCI Yeast Anticancer Drug Screen. Data for the sgs1 mgt1 strain (AID 161).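 Note: 0% = growth of cultures given vehicle only.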 To be noted: S. cerevisiae sgs1 mgt1 strain, hits give high values. Put shortly: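 Inhibition of yeast growth, normalised to vehicle-treated controls, is reported for a strain bearing genetic alterations in DNA damage repair.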
The nature of assay [4]: NCI Yeast Anticancer Drug Screen. Data for the cln2 rad14 strain (AID 165).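 Note: 0% = growth equal to vehicle treated cultures.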 To be noted: S. cerevisiae cln2 rad14 strain, hits give high values. The gist of the method:
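Test compounds were added to cln2 rad14 yeast cultures; inhibition of growth was then determined by comparison with vehicle treatment.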

Assay [5] in a line: NCI Yeast Anticancer Drug Screen. Data for the bub3 strain (AID 167). To be noted: S. cerevisiae bub3 mutant strain, hits give high values. Put shortly:
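Whole-cell yeast assay. The mutant strain was incubated with compounds, and growth inhibition was determined by comparison with vehicle-treated cells.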

Assay [6] is described as follows: NCI Yeast Anticancer Drug Screen. Data for the mlh1 rad18 strain (AID 175). To be noted: S. cerevisiae mlh1 rad18 strain growth inhibition, hits give high values. The gist of the method:
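Inhibition values reflect reduced growth of mutant yeast versus vehicle-treated controls following compound exposure; the mutations affect DNA damage repair.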

Setting [7] is: at 5.0 µM (retest, dose inferred, filed as 0.5).
Where [8] appears, read: at 50.0 µM (retest, dose inferred, filed as 5.0).

About 79,000 compounds went through this panel and 15% of them were active in at least one assay; those are over-represented in the sample as a whole. Values without a mark were called inactive. Calls of active or inactive are those of the source. Cut-off read from the data, not from the text of the source: active = growth inhibition above about 70%; inactive = the rest.

Our source for the growth inhibition values is PubChem BioAssay (NCI).

In the case of `COc1cc(OC)cc(C2OC3=C(Nc4ccc([N+](=O)[O-])cc4N3)C2=O)c1` (configuration not stated), the growth inhibition is 2% in assay [1] (setting [7]); 60% in assay [1] (setting [8]); 86.8% (active) in assay [1] (at 50.0 µM); 10% in assay [2] (setting [7]); 40% in assay [2] (setting [8]); 59.8% in assay [2] (at 50.0 µM). Also, the growth inhibition in assay [3] (setting [7]) is 30%; in assay [3] (setting [8]), 50%; in assay [3] (at 50.0 µM), 81.1% (active); in assay [4] (setting [7]), 11%; in assay [4] (setting [8]), 29%; in assay [4] (at 50.0 µM) it was 57%. The growth inhibition in assay [5] (setting [7]) is 24%; in assay [5] (setting [8]), 16%; in assay [5] (at 50.0 µM), 51.2%; in assay [6] (setting [7]), -4%; in assay [6] (setting [8]), 49%; in assay [6] (at 50.0 µM), 82.4% (active).
On to `O=C(NC(=S)Nc1ncc([N+](=O)[O-])s1)c1ccccc1C(=O)NC(=S)Nc1ncc([N+](=O)[O-])s1`, for which the growth inhibition in assay [1] (setting [7]) was -5%; in assay [1] (setting [8]) it was 78% (active); in assay [1] (at 50.0 µM), 69.5%; in assay [2] (setting [7]) it was 9%; in assay [2] (setting [8]), 67%; in assay [2] (at 50.0 µM), 29.6%. Also, the growth inhibition in assay [3] (setting [7]) is 19%; in assay [3] (setting [8]) it was 47%; in assay [3] (at 50.0 µM), 80.5% (active); in assay [4] (setting [7]), -6%; in assay [4] (setting [8]) it was 40%; in assay [4] (at 50.0 µM), 19.4%. The growth inhibition in assay [5] (setting [7]) was -6%; in assay [5] (setting [8]), 96% (active); in assay [5] (at 50.0 µM) it was 75.8% (active); in assay [6] (setting [7]) it was 4%; in assay [6] (setting [8]) it was 87% (active); in assay [6] (at 50.0 µM) it was 79.7% (active).
In the case of `Cc1cc(O)c2c(c1)C(=O)c1c(c(O)cc(O)c1-c1c(O)cc(O)c3c1C(=O)c1cc(C)cc(O)c1C3=O)C2=O`, the growth inhibition was 14% in assay [1] (setting [7]); 60% in assay [1] (setting [8]); 64.8% in assay [1] (at 50.0 µM); 29% in assay [2] (setting [7]); 70% (active) in assay [2] (setting [8]); 70.3% (active) in assay [2] (at 50.0 µM). Besides, the growth inhibition in assay [3] (setting [7]) was 8%; in assay [3] (setting [8]), 64%; in assay [3] (at 50.0 µM), 69.8%; in assay [4] (setting [7]), 27%; in assay [4] (setting [8]), 79% (active); in assay [4] (at 50.0 µM), 58.1%. The growth inhibition in assay [5] (setting [7]) is 17%; in assay [5] (setting [8]), 69%; in assay [5] (at 50.0 µM), 63.7%; in assay [6] (setting [7]), -8%; in assay [6] (setting [8]), 80% (active); in assay [6] (at 50.0 µM), 59.1%.
In the case of `COC(=O)C12Oc3ccc(-c4ccc5c(c4O)C(O)=C4C(=O)CC(C)C(O)C4(C(=O)OC)O5)c(O)c3C(O)=C1C(=O)CC(C)C2O` (configuration not stated), the growth inhibition in assay [1] (setting [7]) was 57%; in assay [1] (setting [8]), 97% (active); in assay [1] (at 50.0 µM), 90.5% (active); in assay [2] (setting [7]) it was 61%; in assay [2] (setting [8]) it was 96% (active); in assay [2] (at 50.0 µM) it was 88.3% (active). Besides, the growth inhibition was 37% in assay [3] (setting [7]); 98% (active) in assay [3] (setting [8]); 82.5% (active) in assay [3] (at 50.0 µM); 6% in assay [4] (setting [7]); 96% (active) in assay [4] (setting [8]); 91.2% (active) in assay [4] (at 50.0 µM). Besides, the growth inhibition was 53% in assay [5] (setting [7]); 97% (active) in assay [5] (setting [8]); 94.1% (active) in assay [5] (at 50.0 µM); 57% in assay [6] (setting [7]); 97% (active) in assay [6] (setting [8]); 80.8% (active) in assay [6] (at 50.0 µM).
On to `N#CSc1cc(SC#N)c2ccccc2c1N`, for which the growth inhibition in assay [1] (setting [7]) is 0%; in assay [1] (setting [8]), -3%; in assay [1] (at 50.0 µM), 70.2% (active); in assay [2] (setting [7]), -2%; in assay [2] (setting [8]) it was -12%; in assay [2] (at 50.0 µM), 62.9%. Further, the growth inhibition in assay [3] (setting [7]) was 3%; in assay [3] (setting [8]) it was -9%; in assay [3] (at 50.0 µM), 57.9%; in assay [4] (setting [7]), 1%; in assay [4] (setting [8]), -27%; in assay [4] (at 50.0 µM), -1.2%. The growth inhibition in assay [5] (setting [7]) is 19%; in assay [5] (setting [8]), 28%; in assay [5] (at 50.0 µM), 81% (active); in assay [6] (setting [7]) it was 8%; in assay [6] (setting [8]), -2%; in assay [6] (at 50.0 µM) it was 63.5%.
In the case of `CC(C(O)c1ccccc1)C(O)(C(F)(F)F)C(F)(F)F` (configuration not stated), the growth inhibition is 8% in assay [1] (setting [7]); 13% in assay [1] (setting [8]); 8.95% in assay [1] (at 50.0 µM); 6% in assay [2] (setting [7]); -3% in assay [2] (setting [8]); -7.6% in assay [2] (at 50.0 µM). For the same compound, the growth inhibition in assay [3] (setting [7]) was 3%; in assay [3] (setting [8]) it was 10%; in assay [3] (at 50.0 µM) it was -15.9%; in assay [4] (setting [7]), 1%; in assay [4] (setting [8]), -4%; in assay [4] (at 50.0 µM), 15.5%. For the same compound, the growth inhibition in assay [5] (setting [7]) is -2%; in assay [5] (setting [8]) it was -7%; in assay [5] (at 50.0 µM), -19.6%; in assay [6] (setting [7]), 18%; in assay [6] (setting [8]) it was 6%; in assay [6] (at 50.0 µM) it was 17.4%.
As for `O=[N+]([O-])c1cccc2nc3ccccc3c(NCCO)c12`, the growth inhibition in assay [1] (setting [7]) was 78% (active); in assay [1] (setting [8]) it was 94% (active); in assay [1] (at 50.0 µM), 86.8% (active); in assay [2] (setting [7]), 84% (active); in assay [2] (setting [8]), 98% (active); in assay [2] (at 50.0 µM), 92% (active). Further, the growth inhibition in assay [3] (setting [7]) is 82% (active); in assay [3] (setting [8]) it was 95% (active); in assay [3] (at 50.0 µM), 91.5% (active); in assay [4] (setting [7]) it was 89% (active); in assay [4] (setting [8]), 96% (active); in assay [4] (at 50.0 µM) it was 92% (active). The growth inhibition in assay [5] (setting [7]) was 28%; in assay [5] (setting [8]), 94% (active); in assay [5] (at 50.0 µM) it was 87.2% (active); in assay [6] (setting [7]) it was 89% (active); in assay [6] (setting [8]) it was 96% (active); in assay [6] (at 50.0 µM), 86.6% (active).
For the compound `COC(=O)[C@@H]1c2cc3c(c(O)c2[C@@H](OC2OC(C)C(OC)C(C)(OC)C2OC)C[C@]1(C)O)C(=O)c1c(O)cc2c(c1C3=O)O[C@H]1O[C@]2(C)[C@H](O)[C@@H](N(C)C)[C@@H]1O` (some centres not stated), the growth inhibition is 61% in assay [1] (setting [7]); 98% (active) in assay [1] (setting [8]); 90.8% (active) in assay [1] (at 50.0 µM); 45% in assay [2] (setting [7]); 99% (active) in assay [2] (setting [8]); 93% (active) in assay [2] (at 50.0 µM). Further, the growth inhibition is 35% in assay [3] (setting [7]); 99% (active) in assay [3] (setting [8]); 92.3% (active) in assay [3] (at 50.0 µM); 33% in assay [4] (setting [7]); 98% (active) in assay [4] (setting [8]); 90.6% (active) in assay [4] (at 50.0 µM). In addition, the growth inhibition was 60% in assay [5] (setting [7]); 99% (active) in assay [5] (setting [8]); 91.2% (active) in assay [5] (at 50.0 µM); 79% (active) in assay [6] (setting [7]); 98% (active) in assay [6] (setting [8]); 89.8% (active) in assay [6] (at 50.0 µM).
For the compound `C=C/C=C/CC=C`, the growth inhibition in assay [1] (setting [7]) was -151%; in assay [1] (setting [8]), 38%; in assay [1] (at 50.0 µM), 34.2%; in assay [2] (setting [7]), -48%; in assay [2] (setting [8]), -41%; in assay [2] (at 50.0 µM), 1.2%. For the same compound, the growth inhibition in assay [3] (setting [7]) is -62%; in assay [3] (setting [8]), -38%; in assay [3] (at 50.0 µM), 6.6%; in assay [4] (setting [7]) it was -45%; in assay [4] (setting [8]) it was -50%; in assay [4] (at 50.0 µM) it was 85.3% (active). For the same compound, the growth inhibition in assay [5] (setting [7]) is -60%; in assay [5] (setting [8]), -46%; in assay [5] (at 50.0 µM), 21.4%; in assay [6] (setting [7]), -120%; in assay [6] (setting [8]), -90%; in assay [6] (at 50.0 µM), 59.9%.
